Source: PubChem BioAssay (Johns Hopkins Ion Channel Center)
KCNQ2 inh: KCNQ2 (rat) channel inhibition. CHO-K1 KCNQ2, FluxOR thallium flux, 20 min; hits give low values. B-score at 10 µM. actives 1.1% (n = 310,000). O88943;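 active = fluorescence ratio B-score at most minus 3 library SDs, with starting brightness B-score within 2 library SDs, cut at about -5.5 in these data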
KCNQ2 enhance: enhances the rat KCNQ2 potassium channel. O88943. CHO-K1 KCNQ2, FluxOR thallium flux fluorescence; hits give high values. B-score at 10 µM. actives 0.54% (n = 310,000). AID 2239;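 active = fluorescence ratio B-score at least 3 SD of library B-scores, with initial fluorescence B-score within 3 of them, cut at about 5.3 in these data; same plate scores as AID 2156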;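 note: B-score of peak minus minimum over baseline fluorescence ratio after K+ and Tl+ stimulus; positive B-score means potentiation of KCNQ2 with more thallium influx and brighter signal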
KCNQ2 block conf: rat KCNQ2 channel inhibition, confirmatory screen | shares compounds with KCNQ2 inh | KCNQ2-expressing cells, thallium flux; hits give low values | activity change, negative = inhibition, % at 10 µM | actives 57% (n = 1,000);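 note: 0% = vehicle wells and values are ratio percent relative to vehicle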
KCNQ1 spec: KCNQ2 inhibitor that also affects human KCNQ1 channel; shares compounds with KCNQ2 inh; KCNQ1-expressing cells, FluxOR thallium flux fluorescence; hits give low values; activity change, negative = inhibition, % at 10 µM; actives 15% (n = 1,000);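 active = activity change at least 3 SD of negative controls below their mean in both duplicate wells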;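 note: CHO cells stably transfected with KCNQ1 and depolarized by potassium stimulus; peak minus minimum fluorescence over baseline after thallium addition; 0% = vehicle negative control and -100% = blank without thallium stimulus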
Target sequence (P51787 whole entry, looked up): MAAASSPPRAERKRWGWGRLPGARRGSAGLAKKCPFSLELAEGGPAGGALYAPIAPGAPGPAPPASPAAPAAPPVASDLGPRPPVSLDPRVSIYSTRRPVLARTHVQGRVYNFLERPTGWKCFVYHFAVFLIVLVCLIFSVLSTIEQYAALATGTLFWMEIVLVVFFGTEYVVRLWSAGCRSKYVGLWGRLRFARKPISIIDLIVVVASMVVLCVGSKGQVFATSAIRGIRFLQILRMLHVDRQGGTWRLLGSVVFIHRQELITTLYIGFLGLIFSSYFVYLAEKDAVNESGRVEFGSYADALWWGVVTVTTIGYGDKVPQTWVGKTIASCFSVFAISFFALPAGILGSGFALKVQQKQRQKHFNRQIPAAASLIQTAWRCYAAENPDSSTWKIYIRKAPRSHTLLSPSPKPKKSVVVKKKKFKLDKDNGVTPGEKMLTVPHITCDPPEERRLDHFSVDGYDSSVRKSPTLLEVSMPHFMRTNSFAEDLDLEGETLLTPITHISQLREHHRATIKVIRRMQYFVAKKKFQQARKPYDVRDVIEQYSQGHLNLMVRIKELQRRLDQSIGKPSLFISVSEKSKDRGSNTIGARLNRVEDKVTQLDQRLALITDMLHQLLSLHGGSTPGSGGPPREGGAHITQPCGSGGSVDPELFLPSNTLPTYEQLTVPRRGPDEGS
CHO parental ctr: KCNQ2 inhibitor counter-screen hit in parental CHO cells | shares compounds with KCNQ2 inh | thallium flux counter-screen; hits give low values | AID 493029 | activity change, % at 10 µM | actives 14% (n = 1,000);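 note: 0% = vehicle negative controls with stimulus buffer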
KCNQ2 patch conf: blocks rat KCNQ2 current in automated patch clamp. shares compounds with KCNQ2 inh. KCNQ2-expressing cells. calls only at 10 µM. actives 49% (n = 550). AID 588531
* hit, by the source's call; i = inactive; . = not tested or not shown; + = active, no number. Most compounds without a hit are left out; they make up all but 1.6% or so of the library. Unless noted, the rule behind the calls is not given here.

SMILES | KCNQ2 inh | KCNQ2 enhance | KCNQ2 block conf | KCNQ1 spec | CHO parental ctr | others
O=C(/C=C/c1ccc([N+](=O)[O-])cc1)c1cccnc1 | -9.94* | -9.94 | i | i | i
O=S(=O)(NCCOc1ccccc1Cl)c1ccc2oc3ccccc3c2c1 | -6.78* | -6.78 | i | i | i
CCN(CC)CCN1C(=O)C(=O)/C(=C(/O)c2c(C)[nH]c(C(=O)OC)c2C)C1c1ccc(C)o1 (configuration not stated) | i | 1.51 | . | . | .
CC(=O)NS(=O)(=O)c1ccc(NC(=O)CC23CC4CC(CC(Br)(C4)C2)C3)cc1 | i | 0.16 | . | . | .
CCN(c1ccccc1)S(=O)(=O)c1cc(C(=O)Nc2ccccc2Cl)ccc1F | -6.01* | -6.01 | . | . | .
O=C(CCNc1ccccc1)c1cccc([N+](=O)[O-])c1 | -7.93* | -7.93 | i | i | i
COc1ccc(C(=O)Cn2c(=N)n(C)c3ccccc32)cc1 | i | . | . | . | .
O=[N+]([O-])c1ccc(-c2nnc(-c3ccccc3)c(N3CCOCC3)n2)cc1 | i | . | . | . | .
CCn1c(CC(=O)Nc2ccccc2)nnc1SCC(=O)Nc1ccccc1C(=O)OC | i | 0.48 | . | . | .
O=C(NCc1cccnc1)Nc1cccc(C(F)(F)F)c1 | i | 1.37 | . | . | .
O=[N+]([O-])c1cc2c(cc1C=Nc1ccccc1)OCO2 | i | . | . | . | .
Cc1nnc(NC(=O)C2CCCN2C(=O)Nc2ccccc2)s1 (configuration not stated) | i | . | . | . | .
CC(C)(C)n1nnnc1C(c1cccs1)N(Cc1ccc(Cl)cc1)CC1CCCO1 (configuration not stated) | -9.93* | -9.93 | i | i | i
CCN(CC(=O)Nc1ccccc1Br)C1CCCCC1 | i | . | . | . | .
COc1ccccc1N1CCN(C(=O)C2CCC(CNS(=O)(=O)c3ccc(NC(C)=O)cc3)CC2)CC1 (configuration not stated) | i | . | . | . | .
COc1cc(OC)cc(C(=O)Nc2ccc(N(C)C)c3ccccc23)c1 | i | 0.66 | . | . | .
Clc1ccc(COn2c(-c3ccc(Cl)cc3)nc3ccccc32)cc1 | i | . | . | . | .
CCc1ccc(-c2nc(CN3CCC(C(=O)NCc4ccc(F)cc4)CC3)c(C)o2)cc1 | i | . | . | . | .
O=C(COc1ccc(Br)cc1Cl)NC(=S)N1CCc2ccccc21 | i | 1.28 | . | . | .
Cc1cc(C)c(NC(=O)Nc2ccccc2C)c(Cl)c1 | i | 0.11 | . | . | .
Cc1ccc(C)c(NC(=S)NNC(=O)c2sccc2C)c1 | i | 1.65 | . | . | .
CCCCS(=O)(=O)/C=C\C1C2C=CC(C2)C1S(=O)(=O)CCCC (configuration not stated) | i | . | . | . | .
O=C(Cn1nc(-c2cccc([N+](=O)[O-])c2)c2ccccc2c1=O)NCC1CCCO1 (configuration not stated) | i | 1.53 | . | . | .
Cc1ccc(-c2csc(NC(=O)CSc3nc4ccccc4c(=O)n3CCCN(C)C)n2)cc1 | i | . | . | . | .
Cc1ccc(-n2nnnc2SCC(=O)c2cc(C)n(-c3cc(C)on3)c2C)c(C)c1 | -7.47* | -7.47 | i | i | i
SMILES | KCNQ2 inh | KCNQ2 enhance | KCNQ2 block conf | KCNQ1 spec | CHO parental ctr | others
CCN(c1ccc(OC)cc1)S(=O)(=O)N1CCCC(C(=O)NCc2ccccc2Br)C1 (configuration not stated) | -10.1* | -10.1 | i | i | i
COc1cc(C)ccc1OCCOCCN(C)Cc1ccccc1 | i | 0.85 | . | . | .
CSCC[C@H](NC(=O)OC(C)(C)C)c1nnc(SCc2cccc(F)c2)o1 | i | . | . | . | .
CC1CCN(C(=O)CSc2nc3ccccc3c(=O)n2Cc2ccc3c(c2)OCO3)CC1 | -7.33* | -7.33 | i | i | i
Cc1cc(N2CCC(C)CC2)n2ncc(-c3ccccc3)c2n1 | -8.3* | -8.3 | -16.0%* | i | i | KCNQ2 patch conf=i
O=Nc1c(O)n(Cc2c(Cl)cccc2Cl)c2ccccc12 | i | 0.3 | . | . | .
Cc1ccc(NC(=O)c2sc3nc(C)nc(N4CCN(c5ccccn5)CC4)c3c2C)c(C)c1 | i | . | . | . | .
N#C/C(=C\C=C\c1ccccc1)C(=O)Nc1ccccc1 | -7.41* | -7.41 | i | i | i
CCN(CC)C(=O)C1CCCN(C(=O)c2oc3ccc(C)cc3c2C)C1 (configuration not stated) | -6.97* | -6.97 | i | i | i
COc1cccc(CN2C(=NC(=O)C3CC3)SC3CS(=O)(=O)CC32)c1 (configuration not stated) | i | . | . | . | .
COc1ccccc1C(C)NCC(=O)Nc1c(F)cccc1F (configuration not stated) | i | 0.99 | . | . | .
COC(=O)c1ccccc1S(=O)(=O)N1CCCC(c2nc3c(nnn3Cc3ccc(C)cc3)c(=O)[nH]2)C1 (configuration not stated) | i | . | . | . | .
O=C(O)CCCNc1ccc([N+](=O)[O-])c(NCCCC(=O)O)n1 | i | 0.32 | . | . | .
CN1CCN(c2cc(N3CCc4ccccc4C3)c(F)cc2[N+](=O)[O-])CC1 | -6.85* | -6.85 | i | i | i
CCOC(=O)CSc1nc2ccccc2c(=O)n1CC | i | 0.49 | . | . | .
COc1ccccc1C(=O)NCC(c1ccco1)N1CCc2ccccc21 (configuration not stated) | -6.3* | -6.3 | . | . | .
C/C(=N\NC(=O)c1ccc(Cl)c(Cl)c1)c1ccccn1 | i | . | . | . | .
Cc1cccc2nc(COc3ccc(Cl)c4cccnc34)cn12 | -9.13* | -9.13 | -29.0%* | i | i | KCNQ2 patch conf=+
COc1ccccc1CNC(=O)COC(=O)C1CCN(c2ccc(C(F)(F)F)cn2)CC1 | -6.8* | -6.8 | i | i | i
N#Cc1nc(COc2ccc(Cl)cc2)oc1N1CCN(Cc2ccccc2)CC1 | -6.86* | -6.86 | -24.5%* | i | i | KCNQ2 patch conf=i
COCCCNC(=O)Cc1c(C)c2c(cc(C)c3c(C(C)(C)C)coc32)oc1=O | i | 0.92 | . | . | .
CC(=O)N(C(C)=O)n1c(C)nc2sc3c(c2c1=O)CCCC3 | i | 1.26 | . | . | .
COC(=O)CN(c1ccccc1)S(=O)(=O)c1ccc(F)cc1 | i | 0.02 | . | . | .
Cc1ccc(-c2cc(C(=O)N3CCCc4ccccc43)c3ccccc3n2)cc1 | -6.86* | -6.86 | i | i | i
CC1CCCC(NC(=O)COC(=O)Cc2ccc(Br)cc2)C1C (configuration not stated) | i | 0.24 | . | . | .
O=C(Cn1ccc(C(F)(F)F)n1)N=Nc1c(O)[nH]c2ccc(Br)cc12 | -9.29* | -9.29 | -27.0%* | i | i | KCNQ2 patch conf=+
O=C(CN(Cc1ccc(F)cc1)C(=O)CNS(=O)(=O)c1ccc(Cl)cc1)NCC1CCCO1 (configuration not stated) | i | 0.35 | . | . | .
Cc1ccc2oc(C(=O)N(C)Cc3ccon3)c(C)c2c1 | i | 1.27 | . | . | .
CCc1cc2cc(C(=O)N3CCN(c4ccccc4)CC3)sc2s1 | i | . | . | . | .
